According to PubChem BioAssay AID743398 (Broad Institute, 2014):
About 3,600 (1.2%) of roughly 300,000 compounds were called active. The sample as a whole holds a higher share of actives than the screen did. Values without a mark were called inactive. Rule as the data show it: active = activation above about 30% (passing the limit was not always enough); inconclusive = no clear call, values can overlap the other calls.

Test: Wnt/beta-catenin pathway activators, primary screen, cell-based, plate reader, single point (AID 743398);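 also: 0% = neutral control wells and 100% = positive control wells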
Conditions: Wnt/beta-catenin reporter cell assay, activator, at 9.35 µM, active compounds read high

Row | Compound | activation
1 | Cc1cc(C(=O)COc2ccc(Br)cc2F)c(C)n1C1CC1 | 35.3% (active)
2 | Cn1cccc1C(=O)NNC(=O)COc1ccc(Br)cc1 | 3.43%
3 | O=C(NNC(=O)C1CCCC1)c1ccc(F)cc1 | -1.64%
4 | CCN1CCN(C(c2cccnc2)c2cc(Cl)c3cccnc3c2O)CC1 (stereo unspecified) | 61.4% (active)
5 | COc1ccc(C(C)(O)c2nc(-c3cc(F)cc(F)c3)cs2)cc1 (stereo unspecified) | -1.38%
6 | O=C(NCc1cccc(C(F)(F)F)c1)c1ccc2sc(COCCO)nc2c1 | 0.012%
7 | O=C(NCCC1=CCCCC1)c1ccc(-n2cncn2)cc1 | 36.7% (active)
8 | Cc1cc(CO)nn1-c1ccc([N+](=O)[O-])cc1 | 3.25%
9 | CC(=O)c1ccc(S(=O)(=O)NCC2CCN(C(=O)C(=O)c3cccs3)CC2)cc1 | -0.884%
10 | O=C(NN=Cc1ccc(N2CCOCC2)cc1)c1cc2ccccc2cc1O | -3.76%
11 | CC(O)(c1cccc(F)c1)c1nc(-c2ccc3c(c2)OCO3)cs1 (stereo unspecified) | -1.63%
12 | CCOC(=O)c1c(NC(=S)SC)sc(C(=O)N2CCc3ccccc3C2)c1C | -0.956%
13 | Cc1ccc2c(c1)N(CC(=O)NCC1CCCO1)C(=O)CO2 (stereo unspecified) | 6.02%
14 | CC1Cc2ccccc2N1CC(=O)Nc1ccc(S(N)(=O)=O)cc1 (stereo unspecified) | 39% (active)
15 | COC(=O)[C@]12C[C@H](CC(=O)NCc3cccc(C(F)(F)F)c3)C(=O)N(Cc3ccc4c(c3)OCO4)C1=C[C@H](COCc1ccccc1)O[C@@H]2C | -11.9%
16 | CCc1ccccc1NC(=O)CSc1nnc(CCNC(=O)OC(C)(C)C)o1 | -2.11%
17 | OC(c1ccccc1)c1nc(-c2cnc3ccccc3c2)cs1 (stereo unspecified) | 50.7% (active)
18 | Cn1c(S(=O)(=O)O)nc2ccccc21 | -1.9%
19 | COc1ccc(N2c3ccccc3CN(Cc3ccccc3)[C@@H](C)[C@H]2Cc2ccc(-c3ccccc3)cc2)cc1 | -4.27%
20 | COc1cc(OC)cc(-c2c(-c3ccc(F)cc3)c3cc(-c4ccc5cc[nH]c5c4)ccc3n2C)c1 | -17.5%
21 | CS(=O)(=O)c1ccc(Cl)c(NC(=O)Nc2ccccc2)c1 | 1.45%
22 | Cn1c(NC(=O)c2ccccc2)nc2ccccc21 | 19.2%
23 | O=C(/C=C/c1ccc(F)cc1)NCCNC(=O)/C=C/c1ccc(F)cc1 | -1.4%
24 | CC1CCCN(c2cccc3c2S(=O)(=O)N(Cc2ccc(F)cc2)[C@@H](C)[C@H](c2ccccc2)O3)C1 (stereo partly specified) | -2.02%
25 | COC(=O)[C@]12C[C@H](CC(=O)NCCc3ccccc3OC)C(=O)N(Cc3ccccc3)C1=C[C@H](C(C)C)O[C@@H]2C1CC1 | -2.31%
26 | COc1cccc(-c2cc3nc(NCCOc4ccccc4Cl)n(C)c(=O)c3s2)c1 | 0.348%
